Our source for the Percent Effect values is ChEMBL document CHEMBL3988442, “University of Dundee, Small-Polar-MMV Screening Library” (2021).

SMILES strings stand for the structures.

The target in assay [1] is T1, Aspartate--tRNA(Asp/Asn) ligase (Mycobacterium tuberculosis (strain ATCC 25618 / H37Rv)) (UniProt P9WFW3). Further: in the data most compounds retested in dose-response had high values.
T1 sequence (whole entry): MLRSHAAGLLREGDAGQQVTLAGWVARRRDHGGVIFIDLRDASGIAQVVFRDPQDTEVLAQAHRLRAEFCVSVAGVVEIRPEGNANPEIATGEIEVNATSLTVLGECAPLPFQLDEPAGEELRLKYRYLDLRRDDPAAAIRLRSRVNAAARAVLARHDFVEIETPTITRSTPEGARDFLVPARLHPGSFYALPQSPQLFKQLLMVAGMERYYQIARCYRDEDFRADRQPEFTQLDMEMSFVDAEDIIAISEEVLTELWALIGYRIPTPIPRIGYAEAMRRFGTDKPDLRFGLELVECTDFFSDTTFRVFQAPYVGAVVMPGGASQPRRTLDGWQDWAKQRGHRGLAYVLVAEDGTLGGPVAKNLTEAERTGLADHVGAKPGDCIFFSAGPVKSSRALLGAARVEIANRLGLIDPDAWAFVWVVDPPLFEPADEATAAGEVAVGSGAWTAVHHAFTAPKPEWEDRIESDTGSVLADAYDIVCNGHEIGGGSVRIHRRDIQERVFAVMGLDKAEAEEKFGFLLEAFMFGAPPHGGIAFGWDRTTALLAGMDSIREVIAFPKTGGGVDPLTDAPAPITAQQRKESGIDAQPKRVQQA
Briefly: Assay for Asp RNA synthetase-1 from Mycobacterium tuberculosis. To be noted: 30 µM. It counts as functional. More on the design: scale not given: direction of the effect not stated beside the values.

The target of assay [2] is Shiga toxin 2 (Escherichia coli O157:H7) (UniProt P09385+P09386). Briefly: E. coli 0.157:H7 Shiga Toxin SOP - stx2 screening assay. More on the design: scale not given: direction of the effect not stated beside the values. To be noted: 30 µM. Format: functional.

Regarding `CCN(CC)C(=O)CCNC(=O)N1CCC(c2ccccc2)C1` (stereo not given), the results for the Percent Effect in assay [1] and in assay [2] were -1.42% and -20.3%, respectively.
`COCCN1C(=O)CO[C@H]2CN(Cc3c[nH]nc3-c3ccccc3)C[C@@H]21`: the Percent Effect in assay [1] is -1.03%; in assay [2], 7.69%.
In the case of `Cc1cc(C)c(CNC(=O)C2CCCN(c3cnccn3)C2)c(=O)[nH]1` (stereo not given), the Percent Effect in assay [1] was -0.345%; in assay [2] it was 30.7%.
The matching figures for `CCc1ncc2c(n1)CN(CC(=O)NCCOc1ccccc1)CC2`: 2.89% and 23.5%.
Turning to `CC(=O)N1CCN(CCNS(=O)(=O)c2ccc(C)c(F)c2)CC1`, the Percent Effect is -1.95% in assay [1] and 5.72% in assay [2].
Turning to `CCCn1[nH]cc/c1=N\C(=O)CN1CCc2c(nc(C(C)C)n2C)C1`, the Percent Effect in assay [1] turned out to be 1.84%; in assay [2] it was 1.47%.
With `CC(NC(=O)NCc1ccc(Cl)s1)c1ccccn1` (stereo not given), the Percent Effect in assay [1] is -0.451%; in assay [2] it was -14.6%.
For `CNC(=O)CS(=O)(=O)C1CCN(S(=O)(=O)C2CC2)CC1`, the Percent Effect is 1.09% in assay [1] and -3.71% in assay [2].
The matching figures for `c1cc(OCc2ccc3c(c2)OCO3)ccc1CNC1CC1`: -1.47% and -108%.
With `Cc1cc(-c2cnc(N3CCN(C)CC3)nc2-c2ccc(C)s2)on1`, the Percent Effect was -3.23% in assay [1] and -24.7% in assay [2].
Turning to `Cc1nc(C)n(CC2CCCN(CCC(=O)N3CCCCC3)C2)n1` (stereo not given), the Percent Effect is -1.61% in assay [1] and 13.6% in assay [2].
In the case of `COc1c(CNCc2cccc(CN(C)C)c2)c(C)nn1C`, the Percent Effect in assay [1] is -1.85%; in assay [2], 13.1%.
Take `Cc1nc2cc(C(=O)N3CCCC(n4cncn4)C3)ccc2n1C` (stereo not given): the results for the Percent Effect in assay [1] and in assay [2] were -8.92% and -28.5%, respectively.
On to `Cc1n[nH]c(C2CN(C(=O)Cn3ccccc3=O)CCO2)n1` (stereo not given), for which the Percent Effect is -3.22% in assay [1] and 10.2% in assay [2].
On to `COc1cccc(C2CC(=O)Nc3nc(N4CCOCC4)sc32)c1OC` (stereo not given), for which the figures for the Percent Effect in assay [1] and in assay [2] were 63.4% and -3.76%, respectively.
With `CS(=O)(=O)N[C@@H]1CCO[C@]2(CCN(C(=O)c3cnccn3)C2)C1`, the Percent Effect was 4.35% in assay [1] and 3.82% in assay [2].
Regarding `c1cc(CN2Cc3nnn(CC4CC4)c3C(COCC3CC3)C2)co1` (stereo not given), the Percent Effect in assay [1] is -1.45%; in assay [2], -2.53%.
For `O=C(NCc1cc[nH]n1)N1CCN(c2ccccc2Cl)CC1`, the Percent Effect in assay [1] is 0.562%; in assay [2], 11.5%.
As for `Cn1c(Nc2cn[nH]c2)c(C#N)c(=O)n(C)c1=O`, the values for the Percent Effect in assay [1] and in assay [2] were -0.24% and -19.1%, respectively.
Turning to `CC(=O)Nc1nc(CN2CCCC2c2cnn(C)c2)cs1` (stereo not given), the results for the Percent Effect in assay [1] and in assay [2] were -1.4% and -28.6%, respectively.
For `Cn1cc(C(=O)NC2CCN(C(=O)NCC3CCSCC3)CC2)cn1`, in that order: 3.16% and -2.79%.
Turning to `Cc1noc2nc(C3CCN(Cc4ccncc4)CC3)cc(C(F)F)c12`, the Percent Effect in assay [1] is 5.43%; in assay [2], -67.8%.
For `COC(C(=O)N1CCCN(Cc2cscn2)CC1)c1ccccc1` (stereo not given), the figures for the Percent Effect in assay [1] and in assay [2] were 0.144% and 3.66%, respectively.
For `CCC(O)CNC(=O)c1coc(COc2ccc3sc(C)nc3c2)n1` (stereo not given), the results for the Percent Effect in assay [1] and in assay [2] were 5.32% and -27.2%, respectively.
For the molecule `Cn1nc2c(cc1=O)CN(Cc1coc(-c3cccs3)n1)CC2`, the Percent Effect is 39.2% in assay [1] and -29.8% in assay [2].
In the case of `COC(=O)C1CCN(C(=O)CN2CCN(c3cccc(C)c3)CC2)CC1`, the Percent Effect was -0.137% in assay [1] and -48.5% in assay [2].
As for `O=C(CN1CCC(N2CCNC2=O)CC1)NCC(F)(F)F`, the Percent Effect in assay [1] is -5.14%; in assay [2] it was -3.06%.
As for `COC1CCCN(Cc2nc(Cc3ccccc3F)no2)C1` (stereo not given), the Percent Effect in assay [1] is -7.18%; in assay [2], 6.38%.
For `Cc1n[nH]c(C)c1C1CCCN1C(=O)CNC(=O)C(C)(C)C` (stereo not given), the Percent Effect in assay [1] is 1.09%; in assay [2], -19.5%.
In the case of `O=C(COc1coc(CN2CCCCC2)cc1=O)NCc1ccccc1`, the values for the Percent Effect in assay [1] and in assay [2] were 10.2% and -39.3%, respectively.
As for `CN1CCN(CCCNC(=O)c2cc(Cl)c3c(c2)OCO3)CC1`, the Percent Effect in assay [1] was -5.91%; in assay [2], -42.5%.
With `CN1CCN(C[C@@H]2CN(C(=O)c3ccccc3C#N)C[C@@H]2CO)CC1`, the Percent Effect in assay [1] is -1.09%; in assay [2], -8.04%.
As for `CCOc1ccc(N2CCCN=C2NC(=O)c2ccccc2C)cc1`, the Percent Effect in assay [1] was 4.31%; in assay [2], -57.5%.
On to `O=C(C1CCCCC1)N1CCC2(CCCN2CC2CC2)CC1`, for which the Percent Effect is 2.39% in assay [1] and -6.44% in assay [2].
As for `Cc1cnn(CCCNC(=O)N2CCCCC(N3CCCC3)C2)c1` (stereo not given), the Percent Effect in assay [1] was 1.48%; in assay [2] it was 22.3%.
As for `Cc1cc(C)n(CCC(=O)N2CCCC(n3cncn3)C2)n1` (stereo not given), the figures for the Percent Effect in assay [1] and in assay [2] were -6.22% and 0.596%, respectively.
Regarding `Cc1cccnc1CN1CCC(c2nnc(Cn3cccn3)n2C)CC1`, the Percent Effect was -1.2% in assay [1] and -18.5% in assay [2].
As for `O=C(COc1coc(CN2CCCC2)cc1=O)NCc1ccccc1Cl`, the Percent Effect in assay [1] was -2.03%; in assay [2] it was -62.7%.
As for `CCc1nnc2n1CCN(Cc1csc(-c3cnn(C)c3)n1)C2`, the figures for the Percent Effect in assay [1] and in assay [2] were 6.46% and -29.4%, respectively.
For the molecule `COc1ccccc1C1CNC(=O)c2nc(-c3ncc[nH]3)[nH]c2C1` (stereo not given), the Percent Effect was 2.38% in assay [1] and -14.6% in assay [2].
On to `COc1ccc(C(CNC(=O)Nc2cn[nH]c2)N2CCOCC2)cc1` (stereo not given), for which the Percent Effect in assay [1] was 1.21%; in assay [2], 23.8%.
In the case of `Cc1noc(C2CCN(C(=O)CCc3nccs3)CC2)n1`, the Percent Effect is -2.48% in assay [1] and -79.2% in assay [2].
For the molecule `O=C(O)c1cc(-c2cccnc2)cc(S(=O)(=O)N2CCCCCC2)c1`, the Percent Effect was -3.5% in assay [1] and 11.4% in assay [2].
In the case of `CC(C)CCCNC(=O)Nc1ccc(F)c(C(N)=O)c1`, the Percent Effect in assay [1] is -3.06%; in assay [2], -45.5%.
Regarding `Cc1cc(C)n(CC2CN(Cc3nnsc3Cl)CCO2)n1` (stereo not given), the Percent Effect in assay [1] is -1.81%; in assay [2], 31.3%.
As for `O=C(c1ccc(F)cc1F)N1C[C@@H](O)[C@H](N2CCOCC2)C1`, the values for the Percent Effect in assay [1] and in assay [2] were 4.46% and -20.4%, respectively.
For `CCc1cccc(NS(=O)(=O)c2cc3c(c(C(=O)O)c2)OCCO3)c1`, the Percent Effect is -2.26% in assay [1] and -33.5% in assay [2].
For `CNC(=O)N1CCc2cc(C(=O)N(C)C)c(NCC3CC3)nc2CC1`, the Percent Effect in assay [1] was 1.99%; in assay [2], -3.46%.
Take `Cc1ccc(C(C)NC(=O)Cc2c(C)nc3c(c2C)c(=O)[nH]n3C)o1` (stereo not given): the Percent Effect is 18.6% in assay [1] and -15.3% in assay [2].
`CCNc1nc2c(s1)C(=O)CN(C(=O)NCCc1ccccc1)C2`: the Percent Effect in assay [1] is 2.72%; in assay [2], -10.6%.
